Shown are actives, neighbours in structure and some others; about 3.2% of the full set was active somewhere.
CDK5 p35 inh – inhibitors of human CDK5/p35 kinase, primary screen, biochemical, single concentration; Recombinant CDK5/p35, ADP-Glo luminescence, 60 min; inhibition, % at 10 µM; 330,000 tested, 0.01% active; Cyclin-dependent kinase 5 (Homo sapiens) + Cyclin-dependent kinase 5 activator 1 (Homo …;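 active = highest replicate inhibition of at least 50% and at least 75% of replicates reaching 50%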;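 also: plate controls were DMSO neutral control for no effect and GW8510 at 10 µM for full effect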
Target sequence (Q00535 whole entry, looked up): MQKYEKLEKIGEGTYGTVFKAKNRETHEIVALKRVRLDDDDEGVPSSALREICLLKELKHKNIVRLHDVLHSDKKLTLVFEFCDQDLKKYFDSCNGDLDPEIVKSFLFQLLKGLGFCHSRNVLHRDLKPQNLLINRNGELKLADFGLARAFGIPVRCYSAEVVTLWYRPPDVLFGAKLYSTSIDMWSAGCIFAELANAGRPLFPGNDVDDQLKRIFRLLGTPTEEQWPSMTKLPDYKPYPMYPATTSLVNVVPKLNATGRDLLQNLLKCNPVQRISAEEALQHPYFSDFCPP
Target sequence (Q15078 whole entry, looked up): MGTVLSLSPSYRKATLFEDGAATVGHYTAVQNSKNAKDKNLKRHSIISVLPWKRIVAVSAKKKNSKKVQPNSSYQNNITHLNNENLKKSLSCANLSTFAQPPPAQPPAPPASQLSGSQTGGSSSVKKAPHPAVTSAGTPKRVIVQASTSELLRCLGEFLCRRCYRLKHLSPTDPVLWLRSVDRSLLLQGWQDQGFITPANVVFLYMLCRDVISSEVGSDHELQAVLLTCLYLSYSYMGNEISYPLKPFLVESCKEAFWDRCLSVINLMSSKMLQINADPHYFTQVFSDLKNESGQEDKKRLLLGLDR
dFosB activator – activators of delta FosB homodimer, primary screen, biochemical, fluorescence polarization, TAMRA-CDK5 oligo, single point; Protein FosB (Mus musculus), P13346; purified delta FosB; percent of positive-control signal above neutral wells; activation, % at 25 µM; 340,000 tested, 0.99% active; AID 493131, 2011;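 active = mean activation above about 17%, with every replicate also reaching it, limit read from the data, passing the limit was not always enough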
SMARCA2 act – SMARCA2 (BRM) function activators, primary screen, cell-based, luminescence, high throughput; AID 652017, 2013; 370,000 tested, 1% active; activation, % at 9.1 µM; MG213 cells, MMTV-luciferase reporter, dexamethasone, overnight; in the data active = activation above about 7.8%;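 also: 0% = vehicle wells and 100% = reference activator wells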
Rtt109 HAT inh – inhibitors of C. albicans Rtt109/Vps75 HAT, primary screen, biochemical, ThioGlo CoA-SH fluorescence, plate reader | purified Rtt109/Vps75, 4 h | inhibition, % at 34.9 µM | 330,000 tested, 0.16% active | AID 540336, 2011;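 active = inhibition of at least 50% in every replicate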
Dyrk1A ADPGlo – rat Dyrk1A kinase inhibitors, primary screen, biochemical, single point, plate reader; inhibition, % at 12.5 µM; ADP-Glo luminescence, NFATc1 peptide; Dual specificity tyrosine-phosphorylation-regulated kinase 1A (Rattus norvegicus), Q63470; AID 504441, 2011; 310,000 tested, 0.43% active; in the data active = inhibition above about 50%;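 also: plate controls were vehicle with enzyme for no effect and no enzyme for full effect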
esBAF inh – Bmi1 luciferase reporter increase in mESCs, primary screen, esBAF inhibitor project, mouse ES cells, Bmi1 luciferase knock-in, single point; 24 h; 100% = twice the neutral-well signal; 350,000 tested, 2% active; AID 602393, 2012; reporter increase, % at 12.5 µM; in the data active = activation above about 40%;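 also: 0% = median of the plate's neutral control wells and 100% = double that signal; a rise in the Bmi1 reporter signal indicates esBAF inhibition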
Starred values were filed as active, the others as inactive.

For CCOC(=O)c1sc(=NC(=O)c2c(F)cccc2F)n(C)c1C the results were CDK5 p35 inh -0.3, dFosB activator -14.1, SMARCA2 act 0.2, Rtt109 HAT inh 11.3, Dyrk1A ADPGlo -3.3 and esBAF inh 54.0*.
CC(C)NC(=O)N(C)C[C@@H]1Oc2ncc(C#Cc3ccccc3F)cc2C(=O)N([C@@H](C)CO)C[C@@H]1C was read as esBAF inh -10.2.
COC(=O)c1sc2ccccc2c1N was read as CDK5 p35 inh -1.2, dFosB activator 0.7, SMARCA2 act 2.9, Rtt109 HAT inh -13.7, Dyrk1A ADPGlo 0.6 and esBAF inh 6.8.
For O=C(C[C@H]1CC[C@@H]2[C@H](COC[C@@H](O)CN2Cc2ccc(C(F)(F)F)cc2)O1)NCCc1ccccc1 the results were esBAF inh -0.6.
For NNC(=O)c1ccc(COc2ccc3c(c2)CCC3)o1 the results were CDK5 p35 inh -0.1, dFosB activator -5.0, SMARCA2 act -0.2, Rtt109 HAT inh -5.8 and Dyrk1A ADPGlo -8.1.
S=C(Nc1ccc(Cl)cc1)Nc1cccc2cnccc12 was read as CDK5 p35 inh 3.7, dFosB activator 2.0, SMARCA2 act -0.8, Rtt109 HAT inh 4.0 and Dyrk1A ADPGlo 25.9.
Cn1cccc1/C=C(\C#N)C(N)=S was read as CDK5 p35 inh 3.7, dFosB activator 0.2, SMARCA2 act -3.4, Rtt109 HAT inh 10.0 and esBAF inh 7.8.
`NS(=O)(=O)c1ccc(CNC(=O)c2cc(-c3cccnc3)nc3ccc(Cl)cc23)cc1` gave CDK5 p35 inh 0.7, dFosB activator 14.9, SMARCA2 act -1.5, Rtt109 HAT inh 3.0, Dyrk1A ADPGlo -3.7 and esBAF inh -4.2.
For CC(C)NC(=O)N(C)C[C@@H]1OCCCC[C@H](C)Oc2ccc(NC(=O)Nc3ccc(F)cc3)cc2C(=O)N([C@@H](C)CO)C[C@H]1C the results were esBAF inh -1.4.
Screening Cc1ccc(NC(=O)c2cc3ccccc3o2)cc1S(=O)(=O)N(C)C returned CDK5 p35 inh 0.2, dFosB activator -7.2, SMARCA2 act 3.5, Rtt109 HAT inh 0.0 and Dyrk1A ADPGlo 3.2.
OC[C@@H]1CC[C@@H](Cc2ccc(-c3ccccc3)cc2)O1 was read as CDK5 p35 inh -0.7, dFosB activator -3.3, SMARCA2 act 3.9, Rtt109 HAT inh 3.7, Dyrk1A ADPGlo -1.1 and esBAF inh 68.2*.
`CC(=O)c1ccc(N/C=C/C(=O)c2ccc(Br)cc2)cc1` gave CDK5 p35 inh 1.0, dFosB activator -1.0, SMARCA2 act 3.2, Rtt109 HAT inh 1.2, Dyrk1A ADPGlo -12.7 and esBAF inh 46.0*.
CC(C)OCCCN1CN(S(=O)(=O)c2ccccc2)c2nc3ccccc3nc21 was read as CDK5 p35 inh -0.3, dFosB activator -3.3, SMARCA2 act -2.3, Rtt109 HAT inh -9.9, Dyrk1A ADPGlo 3.8 and esBAF inh 43.4*.
CC(C)NC(=O)N(C)C[C@@H]1Oc2ncc(C#Cc3ccncc3)cc2C(=O)N([C@@H](C)CO)C[C@H]1C was read as esBAF inh 0.5.
C/C(=N\NC(=O)c1ccc(C)cc1C)c1ccc2c(c1)Nc1ccccc1S2 was read as CDK5 p35 inh -1.2, dFosB activator -1.9, SMARCA2 act 10.6*, Rtt109 HAT inh -2.0, Dyrk1A ADPGlo 5.1 and esBAF inh 36.8.
Screening CCCCOC(=O)c1ccc(Nc2ncnc3nc[nH]c23)cc1 returned CDK5 p35 inh 0.1, dFosB activator 2.4, SMARCA2 act -0.4, Rtt109 HAT inh -1.1, Dyrk1A ADPGlo 0.0 and esBAF inh 48.4*.
`Cc1ccc(S(=O)(=O)CCc2nnc(NC(=O)C3CCCCC3)s2)cc1` gave CDK5 p35 inh -0.2, dFosB activator -5.7, SMARCA2 act -2.3, Rtt109 HAT inh -15.2, Dyrk1A ADPGlo -6.6 and esBAF inh 3.4.
For COc1cc(-c2c(-c3ccsc3)sc3ccccc23)cc(OC)c1OC the results were CDK5 p35 inh 0.6, dFosB activator 6.3, SMARCA2 act -0.2, Rtt109 HAT inh -6.2, Dyrk1A ADPGlo -3.5 and esBAF inh -9.2.
For C/C=C/c1ccc2c(c1)O[C@H](CN(C)C(=O)Nc1ccc(C(F)(F)F)cc1)[C@H](C)CN([C@@H](C)CO)S2(=O)=O the results were esBAF inh -1.8.
`Cc1ccc(NC(=O)COC(=O)c2nn(-c3ccc(Cl)cc3)cc2O)cc1` gave CDK5 p35 inh -1.2, dFosB activator -4.3, SMARCA2 act 1.9, Rtt109 HAT inh -2.6 and esBAF inh 49.1*.
For O=C(COc1cccc2cccnc12)N/N=C/c1ccc(O)cc1 the results were CDK5 p35 inh 0.4, dFosB activator 18.5*, SMARCA2 act 1.8, Rtt109 HAT inh 7.0, Dyrk1A ADPGlo 27.9 and esBAF inh 1.9.
`CCCn1c(=O)c(C(=O)Nc2cccc(C)n2)c(O)c2ccccc21` gave CDK5 p35 inh 0.2, dFosB activator 2.4, SMARCA2 act 4.3, Rtt109 HAT inh 1.9, Dyrk1A ADPGlo 1.1 and esBAF inh 50.3*.
`COc1ccc(/C=C/C(=O)Nc2ccccc2C)cc1S(=O)(=O)N1CCOCC1` gave CDK5 p35 inh -2.4, dFosB activator -11.3, SMARCA2 act -3.4, Rtt109 HAT inh -0.8, Dyrk1A ADPGlo 21.6 and esBAF inh 46.7*.
Screening COc1ccccc1N1C(=O)C(Cl)=C(Nc2ccccc2O)C1=O returned CDK5 p35 inh 0.0, dFosB activator -0.8, SMARCA2 act -4.2, Rtt109 HAT inh 75.0* and Dyrk1A ADPGlo 3.6.
Screening C[C@@H]1CN([C@@H](C)CO)S(=O)(=O)c2ccc(-c3ccc(C(=O)N(C)C)cc3)cc2O[C@@H]1CN(C)C(=O)Nc1ccccc1F returned esBAF inh 0.2.
For N#C/C(=C\c1ccc(Cl)cc1)c1nc(-c2ccco2)cs1 the results were CDK5 p35 inh -1.9, dFosB activator -2.3, SMARCA2 act 1.7, Rtt109 HAT inh -2.6 and Dyrk1A ADPGlo 5.0.
CCOc1ccc(S(=O)(=O)n2nc(C)c(S(=O)(=O)N3CCOCC3)c2C)cc1 was read as CDK5 p35 inh 1.5, dFosB activator 1.8, SMARCA2 act -0.2, Rtt109 HAT inh 0.6, Dyrk1A ADPGlo -6.4 and esBAF inh 17.7.
Screening Cc1cc(NC(=O)CSc2nc3c(c(=O)n2Cc2ccccc2)SC(C)C3)no1 (centres undefined) returned CDK5 p35 inh 0.4, dFosB activator -4.7, SMARCA2 act -0.2, Rtt109 HAT inh 1.6, Dyrk1A ADPGlo -3.4 and esBAF inh 46.3*.
For Nc1ccc(S(=O)(=O)O)cn1 the results were CDK5 p35 inh 0.3, dFosB activator 1.2, SMARCA2 act -1.8, Rtt109 HAT inh 15.5, Dyrk1A ADPGlo 10.7 and esBAF inh 5.9.
